# What was measured:
# Experiment in all cases: DAPPL (digital affinity profiling via proximity ligation, sequencing); 10 mM Tris-HCl pH 7.5, 50 mM NaCl, 1 mM DTT, 4% glycerol, room temperature, 30 min; GST-TFs on glutathione beads, 16-mer random dsDNA library, 0.1% formaldehyde crosslink after washing; high values mean tight binding
# [1] = target: T1, FEV (Homo sapiens, UniProt Q99581 1-238); details: protein: recombinant; tags: N-terminal GST; dsDNA, one strand shown
# T1 sequence: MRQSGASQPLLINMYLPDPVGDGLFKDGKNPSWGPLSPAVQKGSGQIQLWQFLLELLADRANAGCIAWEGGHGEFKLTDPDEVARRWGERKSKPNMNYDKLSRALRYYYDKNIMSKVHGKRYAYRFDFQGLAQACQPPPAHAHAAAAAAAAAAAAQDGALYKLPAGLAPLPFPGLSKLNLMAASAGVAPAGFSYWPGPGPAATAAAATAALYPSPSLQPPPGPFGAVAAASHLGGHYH
# Procedure, shortened: (§1)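 The binding signal reported is, for every hexamer, its read frequency for a factor over its read frequency for the tag-only sample. Reads came from pools of yeast-expressed, GST-fused human transcription factors on glutathione beads, barcoded with DNA and mixed with that sample, which were incubated with 200 nmole of a random double-stranded 16-mer DNA library in Tris/NaCl/DTT/glycerol buffer at room temperature for 30 min. After washing, the pools were crosslinked with 0.1% formaldehyde, proximity-ligated with BsaI/T4 ligase for 1 h at 37 °C, PCR-amplified and sequenced on an Illumina NextSeq500.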
# [2] = target: ETV5 (Homo sapiens, UniProt P41161 1-510); details: protein: recombinant; tags: N-terminal GST; dsDNA, one strand shown
# Sequence of ETV5 (P41161 whole entry): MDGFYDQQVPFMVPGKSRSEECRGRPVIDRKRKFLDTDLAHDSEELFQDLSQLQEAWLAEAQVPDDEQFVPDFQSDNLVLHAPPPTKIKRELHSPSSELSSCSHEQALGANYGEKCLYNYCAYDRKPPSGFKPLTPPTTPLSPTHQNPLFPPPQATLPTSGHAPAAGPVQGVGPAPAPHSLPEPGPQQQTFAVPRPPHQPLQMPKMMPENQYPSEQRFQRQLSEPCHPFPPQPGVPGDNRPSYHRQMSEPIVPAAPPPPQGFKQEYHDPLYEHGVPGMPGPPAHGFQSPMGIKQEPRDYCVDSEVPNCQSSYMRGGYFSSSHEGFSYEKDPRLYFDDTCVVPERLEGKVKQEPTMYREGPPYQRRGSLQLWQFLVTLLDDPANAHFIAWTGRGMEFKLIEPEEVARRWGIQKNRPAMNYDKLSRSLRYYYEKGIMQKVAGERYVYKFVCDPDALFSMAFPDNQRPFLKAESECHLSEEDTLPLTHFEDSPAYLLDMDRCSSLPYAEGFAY
# Procedure, shortened: as §1
# [3] = target: HSF1 (Homo sapiens, UniProt Q00613 1-529); details: protein: recombinant; tags: N-terminal GST; chain copies: 3; dsDNA, one strand shown
# Sequence of HSF1 (Q00613 whole entry): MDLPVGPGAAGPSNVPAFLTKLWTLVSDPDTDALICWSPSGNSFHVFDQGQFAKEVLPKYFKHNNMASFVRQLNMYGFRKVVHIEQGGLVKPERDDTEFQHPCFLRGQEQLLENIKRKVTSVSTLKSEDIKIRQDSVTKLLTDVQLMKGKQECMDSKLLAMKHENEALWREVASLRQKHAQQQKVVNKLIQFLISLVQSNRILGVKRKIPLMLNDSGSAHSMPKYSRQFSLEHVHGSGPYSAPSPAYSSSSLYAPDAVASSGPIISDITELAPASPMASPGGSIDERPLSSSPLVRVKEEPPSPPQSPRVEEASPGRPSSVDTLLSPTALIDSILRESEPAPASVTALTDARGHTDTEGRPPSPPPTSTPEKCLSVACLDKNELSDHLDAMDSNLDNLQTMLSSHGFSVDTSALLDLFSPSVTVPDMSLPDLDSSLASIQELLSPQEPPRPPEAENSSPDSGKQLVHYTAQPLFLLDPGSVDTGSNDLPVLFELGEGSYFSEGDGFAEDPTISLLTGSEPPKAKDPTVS
# Procedure, shortened: as §1
# [4] = target: T2, SPIC (Homo sapiens, UniProt Q8N5J4 1-248); details: protein: recombinant; tags: N-terminal GST; dsDNA, one strand shown
# T2 sequence: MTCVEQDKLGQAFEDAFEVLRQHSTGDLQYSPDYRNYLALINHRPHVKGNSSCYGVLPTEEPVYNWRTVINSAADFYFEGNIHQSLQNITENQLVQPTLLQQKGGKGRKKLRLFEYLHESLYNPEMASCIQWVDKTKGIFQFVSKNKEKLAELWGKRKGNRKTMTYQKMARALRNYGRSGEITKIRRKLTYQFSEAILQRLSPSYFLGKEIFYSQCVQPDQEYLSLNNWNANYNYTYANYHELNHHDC
# Procedure, shortened: as §1
# [5] = target: ELF4 (Homo sapiens, UniProt Q99607 1-663); details: protein: recombinant; tags: N-terminal GST; dsDNA, one strand shown
# Sequence of ELF4 (Q99607 whole entry): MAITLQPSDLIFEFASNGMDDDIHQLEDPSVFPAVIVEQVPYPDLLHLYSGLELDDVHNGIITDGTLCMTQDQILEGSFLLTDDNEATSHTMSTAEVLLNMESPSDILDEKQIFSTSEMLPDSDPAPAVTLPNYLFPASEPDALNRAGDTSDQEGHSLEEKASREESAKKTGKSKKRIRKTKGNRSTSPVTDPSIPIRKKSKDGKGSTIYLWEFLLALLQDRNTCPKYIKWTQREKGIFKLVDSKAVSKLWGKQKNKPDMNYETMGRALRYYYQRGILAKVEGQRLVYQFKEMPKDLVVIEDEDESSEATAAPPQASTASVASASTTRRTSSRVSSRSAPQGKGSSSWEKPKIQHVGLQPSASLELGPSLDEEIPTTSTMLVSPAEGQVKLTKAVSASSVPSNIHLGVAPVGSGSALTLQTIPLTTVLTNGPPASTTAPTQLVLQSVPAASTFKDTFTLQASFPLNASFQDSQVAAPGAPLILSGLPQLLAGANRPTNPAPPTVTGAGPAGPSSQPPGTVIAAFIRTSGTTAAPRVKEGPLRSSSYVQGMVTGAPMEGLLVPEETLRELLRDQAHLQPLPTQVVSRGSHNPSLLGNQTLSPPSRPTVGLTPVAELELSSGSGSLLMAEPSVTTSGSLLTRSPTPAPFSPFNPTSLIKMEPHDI
# Procedure, shortened: as §1
# [6] = target: T3, ELK4 (Homo sapiens, UniProt P28324-2 1-405); details: protein: recombinant; tags: N-terminal GST; dsDNA, one strand shown
# T3 sequence: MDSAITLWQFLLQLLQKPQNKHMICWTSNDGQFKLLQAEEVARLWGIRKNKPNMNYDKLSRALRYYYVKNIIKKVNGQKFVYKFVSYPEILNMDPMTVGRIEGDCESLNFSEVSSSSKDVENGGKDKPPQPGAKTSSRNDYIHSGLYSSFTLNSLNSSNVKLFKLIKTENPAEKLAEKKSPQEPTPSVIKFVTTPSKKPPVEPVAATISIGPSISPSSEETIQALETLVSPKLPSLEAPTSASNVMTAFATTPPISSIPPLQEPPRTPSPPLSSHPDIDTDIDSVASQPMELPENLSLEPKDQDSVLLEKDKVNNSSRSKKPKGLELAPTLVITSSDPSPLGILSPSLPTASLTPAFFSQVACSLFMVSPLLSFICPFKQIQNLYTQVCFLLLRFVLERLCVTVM
# Procedure, shortened: as §1
# [7] = target: T4, ETV2 (Homo sapiens, UniProt O00321 1-342); details: protein: recombinant; tags: N-terminal GST; dsDNA, one strand shown
# T4 sequence: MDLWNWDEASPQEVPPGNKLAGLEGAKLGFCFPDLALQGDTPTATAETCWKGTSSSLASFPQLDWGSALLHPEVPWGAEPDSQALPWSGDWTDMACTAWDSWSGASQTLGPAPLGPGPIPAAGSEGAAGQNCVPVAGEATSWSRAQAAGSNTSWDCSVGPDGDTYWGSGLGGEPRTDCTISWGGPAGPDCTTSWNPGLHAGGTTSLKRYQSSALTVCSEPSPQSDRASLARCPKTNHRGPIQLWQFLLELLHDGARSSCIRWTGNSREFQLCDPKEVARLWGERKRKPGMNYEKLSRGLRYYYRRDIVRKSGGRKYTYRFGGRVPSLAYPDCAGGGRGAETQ
# Procedure, shortened: as §1
# [8] = target: T5, ELF3 (Homo sapiens, UniProt P78545 1-371); details: protein: recombinant; tags: N-terminal GST; dsDNA, one strand shown
# T5 sequence: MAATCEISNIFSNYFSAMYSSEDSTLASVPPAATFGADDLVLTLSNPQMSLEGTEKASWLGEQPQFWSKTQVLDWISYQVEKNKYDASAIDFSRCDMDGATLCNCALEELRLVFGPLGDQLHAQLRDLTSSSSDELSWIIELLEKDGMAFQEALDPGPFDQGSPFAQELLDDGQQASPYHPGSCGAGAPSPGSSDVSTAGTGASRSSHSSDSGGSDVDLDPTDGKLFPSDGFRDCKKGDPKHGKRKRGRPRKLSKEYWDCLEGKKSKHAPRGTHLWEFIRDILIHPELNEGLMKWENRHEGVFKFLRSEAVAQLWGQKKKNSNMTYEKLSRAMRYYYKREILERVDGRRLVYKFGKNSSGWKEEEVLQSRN
# Procedure, shortened: as §1
sequence,measurement,setting,value
GCAACT,binding signal,[1],"1.27 fold enrichment (6-mer frequency, TF over GST control)"
same,binding signal,[2],"1.2 fold enrichment (6-mer frequency, TF over GST control)"
same,binding signal,[3],"1.05 fold enrichment (6-mer frequency, TF over GST control)"
same,binding signal,[4],"1.3 fold enrichment (6-mer frequency, TF over GST control)"
same,binding signal,[5],"1.2 fold enrichment (6-mer frequency, TF over GST control)"
same,binding signal,[6],"1.2 fold enrichment (6-mer frequency, TF over GST control)"
same,binding signal,[7],"1.04 fold enrichment (6-mer frequency, TF over GST control)"
same,binding signal,[8],"1.12 fold enrichment (6-mer frequency, TF over GST control)"
